Results from paper PMC7826789 (International Journal of Molecular Sciences, 2021).

Columns and labels:
Settings in all cases: Compound Concentration (nM):1000
GRK1 = tested on: GRK1
GRK2 = tested on: T1, GRK2
T1 construct: gene ADRBK1

GRK3 = tested on: T2, GRK3
T2 construct: gene ADRBK2

GRK4 = tested on: GRK4
GRK7 = tested on: GRK7
GSK3A = tested on: GSK3A
GSK3B = tested on: GSK3B
HASPIN = tested on: T3, HASPIN
T3 construct: gene GSG2

HCK = tested on: HCK
HIPK1 = tested on: HIPK1
HIPK2 = tested on: HIPK2
HIPK3 = tested on: HIPK3
HIPK4 = tested on: HIPK4
HPK1 = tested on: T4, HPK1
T4 construct: gene MAP4K1

HUNK = tested on: HUNK
ICK = tested on: ICK
IGF1R = tested on: IGF1R
IKK-alpha = tested on: T5, IKK-alpha
T5 construct: gene CHUK

IKK-beta = tested on: T6, IKK-beta
T6 construct: gene IKBKB

IKK-epsilon = tested on: T7, IKK-epsilon
T7 construct: gene IKBKE
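Also: KINOMEscan scanMAX binding as percent activity remaining versus control; lower means stronger binding.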

Row | SMILES | Percent Control (GRK1) [%] | Percent Control (GRK2) [%] | Percent Control (GRK3) [%] | Percent Control (GRK4) [%] | Percent Control (GRK7) [%] | Percent Control (GSK3A) [%] | Percent Control (GSK3B) [%] | Percent Control (HASPIN) [%] | Percent Control (HCK) [%] | Percent Control (HIPK1) [%] | Percent Control (HIPK2) [%] | Percent Control (HIPK3) [%] | Percent Control (HIPK4) [%] | Percent Control (HPK1) [%] | Percent Control (HUNK) [%] | Percent Control (ICK) [%] | Percent Control (IGF1R) [%] | Percent Control (IKK-alpha) [%] | Percent Control (IKK-beta) [%] | Percent Control (IKK-epsilon) [%]
1 | NS(=O)(=O)c1ccc(N/N=C2\C(=O)Nc3ccc(C(=O)NCCc4c[nH]cn4)cc32)cc1 [GW300660X] | 80 | 100 | 99 | 100 | 100 | 50 | 19 | 3.6 | 100 | 25 | 7.5 | 12 | 100 | 74 | 100 | 22 | 100 | 85 | 100 | 100
2 | CCS(=O)(=O)c1ccc(OC)c(Nc2ncc(-c3cccc(F)c3)o2)c1 [GW621970X] | 100 | 100 | 100 | 100 | 100 | 94 | 91 | 79 | 32 | 82 | 87 | 79 | 74 | 100 | 100 | 100 | 100 | 100 | 100 | 98
3 | COc1ccc2c(-c3ccnc(Nc4cccc(OC(F)(F)F)c4)n3)cnn2n1 [GW810372X] | 97 | 100 | 98 | 100 | 100 | 34 | 97 | 72 | 100 | 0.7 | 0 | 2.3 | 29 | 83 | 88 | 24 | 100 | 83 | 100 | 62
4 | COc1cccc(-c2c[nH]c3c(N/N=C/c4ccncc4)ncnc23)c1 [GW814408X] | 100 | 100 | 100 | 62 | 100 | 0 | 1 | 51 | 91 | 29 | 53 | 27 | 59 | 70 | 73 | 33 | 100 | 87 | 100 | 100
5 | Cc1cc(O)cc(C)c1/C=C/c1cncc(C(N)=O)c1 [GW435821X] | 95 | 100 | 100 | 100 | 100 | 96 | 100 | 55 | 38 | 100 | 98 | 100 | 100 | 100 | 100 | 100 | 100 | 100 | 100 | 90
6 | Cl.O=C(O[C@H]1CN[C@H](C#Cc2cc3ncnc(Nc4ccc5c(cnn5Cc5ccccc5)c4)c3s2)C1)N1CCOCC1 [GSK200398A] | 86 | 100 | 80 | 100 | 84 | 93 | 90 | 93 | 100 | 91 | 77 | 92 | 92 | 100 | 100 | 96 | 97 | 100 | 100 | 100
7 | NS(=O)(=O)c1ccc(N/N=C2\C(=O)Nc3ccc(-c4cnco4)cc32)cc1 [GW276655] | 87 | 94 | 100 | 39 | 81 | 15 | 80 | 0.3 | 95 | 35 | 28 | 20 | 51 | 100 | 61 | 8.8 | 83 | 55 | 76 | 82
8 | COC(=O)Nc1nc2ccc(Oc3ccc(NC(=O)Nc4cc(C(F)(F)F)ccc4F)cc3)cc2s1.Cl [GW693917A] | 81 | 91 | 71 | 100 | 84 | 100 | 99 | 76 | 51 | 87 | 88 | 94 | 10 | 51 | 100 | 78 | 100 | 86 | 100 | 71
9 | COc1cccc(-n2ncc3c(N/N=C/c4ccncc4)ncnc32)c1 [GW784752X] | 99 | 84 | 100 | 88 | 87 | 16 | 2.5 | 75 | 100 | 28 | 33 | 23 | 54 | 100 | 95 | 64 | 100 | 98 | 94 | 100
10 | COc1cc(N2CCN(C(C)C)CC2)ccc1Nc1nc(Nc2ccc(F)cc2C(=O)NC[C@@H](O)CO)c2cc[nH]c2n1 [GSK1392956A] | 91 | 100 | 67 | 94 | 93 | 100 | 98 | 86 | 100 | 15 | 23 | 44 | 1.4 | 86 | 83 | 100 | 9.8 | 100 | 97 | 78
11 | CN(C)CCNC(=O)Nc1ccc(N(C)c2ccnc(Nc3ccc(CS(C)(=O)=O)cc3)n2)cc1.Cl [GW830900A] | 89 | 100 | 89 | 7.1 | 96 | 100 | 85 | 100 | 100 | 88 | 94 | 81 | 85 | 30 | 55 | 70 | 100 | 100 | 97 | 100
12 | COc1ccc2[nH]c3c4[nH]c5ccc(OC)cc5c4c4c(c3c2c1)C(=O)NC4=O [GW296115X] | 95 | 88 | 70 | 100 | 64 | 100 | 68 | 76 | 74 | 56 | 64 | 44 | 70 | 90 | 91 | 89 | 97 | 89 | 87 | 48
13 | Cl.O=S1CCN(Cc2ccc(-c3ccc4ncnc(Nc5ccc(OCc6ccccc6)c(F)c5)c4c3)o2)CC1 [GW576924A] | 98 | 100 | 100 | 100 | 100 | 100 | 100 | 96 | 100 | 100 | 100 | 97 | 100 | 95 | 100 | 100 | 100 | 100 | 94 | 100
14 | CC(C)COC(=O)c1ccc2c(c1)/C(=C/Nc1ccc(S(N)(=O)=O)cc1)C(=O)N2 [GW416981X] | 86 | 100 | 100 | 43 | 100 | 45 | 71 | 18 | 100 | 88 | 75 | 63 | 100 | 48 | 100 | 44 | 100 | 69 | 100 | 16
15 | COc1ccccc1-c1cc(/C=C2\C(=O)Nc3ncc(Br)cc32)cc(Br)c1O [GW442130X] | 100 | 100 | 100 | 100 | 63 | 100 | 100 | 100 | 100 | 66 | 100 | 100 | 92 | 99 | 69 | 81 | 100 | 100 | 100 | 100
16 | CN(C)c1cc2c(Nc3ccc4c(cnn4Cc4ccccc4)c3)ncnc2cn1 [GW282974X] | 78 | 100 | 86 | 100 | 97 | 98 | 100 | 82 | 57 | 78 | 90 | 100 | 79 | 100 | 100 | 90 | 100 | 92 | 100 | 76
17 | CC1=C(C(=O)Nc2ccc3[nH]ncc3c2)C(c2ccc(Cl)c(Cl)c2)CC(=O)N1 (stereo not drawn) [GSK299115A] | 89 | 16 | 20 | 100 | 99 | 100 | 100 | 84 | 81 | 72 | 92 | 83 | 100 | 100 | 80 | 83 | 93 | 81 | 76 | 100
18 | NS(=O)(=O)c1ccc(N/N=C2\C(=O)Nc3ccc(C(=O)NCc4ccncc4)cc32)cc1 [GW300657X] | 69 | 86 | 76 | 100 | 83 | 27 | 35 | 54 | 100 | 19 | 9.9 | 12 | 81 | 70 | 86 | 15 | 95 | 86 | 83 | 42
19 | COc1cc(C)c(N(C)C(=O)CN(C)C)cc1Nc1nc(Nc2cccc(F)c2C(N)=O)c2cc[nH]c2n1 [GSK2219385] | 69 | 100 | 80 | 100 | 70 | 100 | 100 | 41 | 100 | 71 | 100 | 100 | 100 | 100 | 100 | 89 | 7.7 | 100 | 100 | 61
20 | NS(=O)(=O)c1ccc(N/N=C2\C(=O)Nc3ccc(Cl)cc32)cc1 [GW280670X] | 100 | 100 | 100 | 100 | 100 | 54 | 91 | 97 | 100 | 98 | 100 | 90 | 100 | 88 | 100 | 94 | 100 | 100 | 100 | 72
21 | COc1ccc(COc2ccc(Cc3cnc(N)nc3N)cc2OC)cc1 [GW632580X] | 93 | 97 | 93 | 100 | 100 | 95 | 95 | 88 | 90 | 100 | 94 | 100 | 100 | 100 | 72 | 99 | 91 | 94 | 100 | 86
